Assay results: PubChem BioAssay AID1159580 (chemical genetic matrix, 2015)
Out of some 5,500 compounds screened, about 2,000 (36%) were called active. About 18% were inconclusive and are not listed. Cut-off read from the data, not from the text of the source: active = normalized growth mostly below about 0.91 (no sharp cut-off); inconclusive = no clear call, values can overlap the other calls; inactive = mostly above about 0.92. The list shows a part of the results.

Assay: chemical genetic growth profiling, strain panel (AID 1159580);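 note: tested at 20 µM; growth read once vehicle control cultures reached saturation at 30 °C; 1 = growth at the plate median or of vehicle wells; lower values mean less growth of the strain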
Settings: growth OD

Measured: normalized growth

CC1O[C@@H](Oc2c(-c3ccc(O)c(O)c3)oc3cc(O)cc(O)c3c2=O)[C@H](O)[C@H](O)[C@H]1O (some centres not stated)
inactive: S. cerevisiae deletion strains, locus YJR075W, strain HOC1, stronger effect = lower value 0.996 | S. cerevisiae deletion strains, locus YKL009W, strain mrt4, stronger effect = lower value 1.11 | S. cerevisiae deletion strains, locus YKL068W, stronger effect = lower value 0.972 | S. cerevisiae deletion strains, locus YKL085W, strain MDH1 (second series), stronger effect = lower value 1.03 | S. cerevisiae deletion strains, locus YKL085W, strain MDH1, stronger effect = lower value 1.03 | S. cerevisiae deletion strains, locus YKL160W, strain elf1, stronger effect = lower value 0.994 | S. cerevisiae deletion strains, locus YKL190W, strain CNB1, stronger effect = lower value 0.998 | S. cerevisiae deletion strains, locus YKR001C, strain vps1, stronger effect = lower value 0.989 | S. cerevisiae deletion strains, locus YKR026C, strain gcn3, stronger effect = lower value 0.983 | S. cerevisiae deletion strains, locus YKR091W, strain srl3, stronger effect = lower value 0.993 | S. cerevisiae deletion strains, locus YLL001W, strain dnm1, stronger effect = lower value 0.986 | S. cerevisiae deletion strains, locus YLL026W, stronger effect = lower value 0.996 | S. cerevisiae deletion strains, locus YLL041C, strain sdh2, stronger effect = lower value 0.997 | S. cerevisiae deletion strains, locus YLR027C, strain aat2, stronger effect = lower value 0.98 | S. cerevisiae deletion strains, locus YLR039C, strain RIC1, stronger effect = lower value 0.974 | S. cerevisiae deletion strains, locus YLR058C, strain SHM2, stronger effect = lower value 0.999 | S. cerevisiae deletion strains, locus YLR102C, strain apc9, stronger effect = lower value 0.984 | S. cerevisiae deletion strains, locus YLR113W, strain HOG1, stronger effect = lower value 0.958 | S. cerevisiae deletion strains, locus YLR221C, strain rsa3, stronger effect = lower value 0.989 | S. cerevisiae deletion strains, locus YLR258W, strain gsy2, stronger effect = lower value 1 | S. cerevisiae deletion strains, locus YLR262C, strain YPT6 (second series), stronger effect = lower value 1.01 | S. cerevisiae deletion strains, locus YLR262C, strain YPT6, stronger effect = lower value 0.992 | S. cerevisiae deletion strains, locus YLR268W, strain sec22, stronger effect = lower value 0.948 | S. cerevisiae deletion strains, locus YLR320W, strain mms22, stronger effect = lower value 0.991 | S. cerevisiae deletion strains, locus YLR330W, strain CHS5, stronger effect = lower value 0.99 | S. cerevisiae deletion strains, locus YLR342W, strain FKS1 (second series), stronger effect = lower value 1.04 | S. cerevisiae deletion strains, locus YLR342W, strain FKS1, stronger effect = lower value 0.984 | S. cerevisiae deletion strains, locus YLR357W, strain rsc2, stronger effect = lower value 0.969 | S. cerevisiae deletion strains, locus YLR370C, strain arc18, stronger effect = lower value 0.989 | S. cerevisiae deletion strains, locus YLR371W, strain rom2, stronger effect = lower value 0.992 | S. cerevisiae deletion strains, locus YLR384C, strain iki3, stronger effect = lower value 0.994 | S. cerevisiae deletion strains, locus YLR418C, strain cdc73, stronger effect = lower value 0.993 | S. cerevisiae deletion strains, locus YML016C, strain PPZ1, stronger effect = lower value 1 | S. cerevisiae deletion strains, locus YML032C, strain rad52, stronger effect = lower value 0.99 | S. cerevisiae deletion strains, locus YML120C, strain ndi1, stronger effect = lower value 1 | S. cerevisiae deletion strains, locus YML124C, strain tub3, stronger effect = lower value 0.985 | S. cerevisiae deletion strains, locus YMR058W, strain fet3, stronger effect = lower value 0.99 | S. cerevisiae deletion strains, locus YMR078C, strain ctf18, stronger effect = lower value 0.988 | S. cerevisiae deletion strains, locus YMR125W, strain sto1, stronger effect = lower value 0.981 | S. cerevisiae deletion strains, locus YMR129W, stronger effect = lower value 0.982 | S. cerevisiae deletion strains, locus YMR205C, strain PFK2, stronger effect = lower value 0.986 | S. cerevisiae deletion strains, locus YMR223W, strain ubp8, stronger effect = lower value 1.03 | S. cerevisiae deletion strains, locus YMR231W, strain pep5, stronger effect = lower value 0.974 | S. cerevisiae deletion strains, locus YMR263W, strain SAP30, stronger effect = lower value 0.992 | S. cerevisiae deletion strains, locus YMR307W, strain GAS1, stronger effect = lower value 1.1 | S. cerevisiae deletion strains, locus YNL067W, strain RPL9B, stronger effect = lower value 0.975 | S. cerevisiae deletion strains, locus YNL071W, strain lat1, stronger effect = lower value 0.992 | S. cerevisiae deletion strains, locus YNL128W, strain TEP1, stronger effect = lower value 0.986 | S. cerevisiae deletion strains, locus YNL153C, strain GIM3, stronger effect = lower value 0.991 | S. cerevisiae deletion strains, locus YNL183C, strain NPR1, stronger effect = lower value 0.919 | S. cerevisiae deletion strains, locus YNL209W, strain ssb2, stronger effect = lower value 0.984 | S. cerevisiae deletion strains, locus YNL233W, strain BNI4, stronger effect = lower value 0.985 | S. cerevisiae deletion strains, locus YNL248C, strain rpa49, stronger effect = lower value 0.989 | S. cerevisiae deletion strains, locus YNL250W, strain rad50, stronger effect = lower value 0.983 | S. cerevisiae deletion strains, locus YNL271C, strain bni1, stronger effect = lower value 0.984 | S. cerevisiae deletion strains, locus YNL298W, strain CLA4, stronger effect = lower value 0.991 | S. cerevisiae deletion strains, locus YNL307C, strain MCK1, stronger effect = lower value 0.997 | S. cerevisiae deletion strains, locus YNL322C, strain KRE1 (second series), stronger effect = lower value 0.988 | S. cerevisiae deletion strains, locus YNL322C, strain KRE1, stronger effect = lower value 0.984 | S. cerevisiae deletion strains, locus YNR049C, strain mso1, stronger effect = lower value 0.986 | S. cerevisiae deletion strains, locus YNR052C, strain pop2, stronger effect = lower value 0.98 | S. cerevisiae deletion strains, locus YOL006C, strain TOP1, stronger effect = lower value 0.955 | S. cerevisiae deletion strains, locus YOL012C, strain htz1 0.762 | S. cerevisiae deletion strains, locus YOL147C, strain pex11, stronger effect = lower value 0.997 | S. cerevisiae deletion strains, locus YOR001W, strain rrp6, stronger effect = lower value 0.992 | S. cerevisiae deletion strains, locus YOR061W, strain CKA2, stronger effect = lower value 1 | S. cerevisiae deletion strains, locus YOR069W, strain VPS5, stronger effect = lower value 1 | S. cerevisiae deletion strains, locus YOR070C, strain gyp1, stronger effect = lower value 0.986 | S. cerevisiae deletion strains, locus YOR080W, strain dia2, stronger effect = lower value 0.988 | S. cerevisiae deletion strains, locus YOR083W, strain WHI5, stronger effect = lower value 0.995 | S. cerevisiae deletion strains, locus YOR106W, strain vam3, stronger effect = lower value 1.02 | S. cerevisiae deletion strains, locus YOR136W, strain idh2, stronger effect = lower value 0.986 | S. cerevisiae deletion strains, locus YOR144C, strain elg1, stronger effect = lower value 0.982 | S. cerevisiae deletion strains, locus YOR184W, strain ser1, stronger effect = lower value 1.01 | S. cerevisiae deletion strains, locus YOR231W, strain MKK1, stronger effect = lower value 0.942 | S. cerevisiae deletion strains, locus YOR265W, strain rbl2, stronger effect = lower value 0.992 | S. cerevisiae deletion strains, locus YOR270C, strain vph1, stronger effect = lower value 1.03 | S. cerevisiae deletion strains, locus YOR290C, strain snf2, stronger effect = lower value 0.995 | S. cerevisiae deletion strains, locus YOR316C, strain cot1, stronger effect = lower value 0.983 | S. cerevisiae deletion strains, locus YPL051W, strain arl3, stronger effect = lower value 0.983 | S. cerevisiae deletion strains, locus YPL055C, strain LGE1, stronger effect = lower value 0.974 | S. cerevisiae deletion strains, locus YPL078C, strain atp4, stronger effect = lower value 0.997 | S. cerevisiae deletion strains, locus YPL106C, strain sse1, stronger effect = lower value 0.971 | S. cerevisiae deletion strains, locus YPL240C, strain hsp82, stronger effect = lower value 1 | S. cerevisiae deletion strains, locus YPL241C, strain CIN2, stronger effect = lower value 1 | S. cerevisiae deletion strains, locus YPL256C, strain CLN2, stronger effect = lower value 0.927 | S. cerevisiae deletion strains, locus YPR119W, strain clb2, stronger effect = lower value 0.996 | S. cerevisiae deletion strains, locus YPR141C, strain kar3, stronger effect = lower value 0.975 | S. cerevisiae deletion strains, locus YPR163C, strain tif3, stronger effect = lower value 0.986 | S. cerevisiae deletion strains, locus YPR167C, strain met16, stronger effect = lower value 0.982 | S. cerevisiae deletion strains, strain wtn01, stronger effect = lower value 0.982 | S. cerevisiae strains, strain wild type, stronger effect = lower value 0.997
